# Bioassay records: PubChem BioAssay, National Center for Advancing Translational Sciences (NCATS)
# UDG counterscr: counter-screen for AID inhibitors: uracil-DNA glycosylase inhibition; Potency, µM (titrated, usually from 115 µM), inactives show at the highest dose activity change, negative = inhibition, usual class: inhibitors; hit rate 0.14% among 91,000; FRET deamination/UDG coupled assay, UDG read, 4 h; note: nearly all actives have a fitted effect of over 65% in size
# AID inhibitor: activation induced cytidine deaminase inhibition. AID deamination FRET fluorescence, UDG-coupled, 4 h. hit rate 0.32% among 91,000. Potency, µM (highest dose often 115 µM), actives largely listed as inhibitors. Q9GZX7; note: nearly all actives have a fitted effect of over 25% in size
# * = called active by the depositor; i = inactive; ? = inconclusive. Most compounds without a hit are left out; they make up all but 0.47% or so of the library. Calls come from the whole dose curve; as a rule, active = well fitted curve in the direction sought with a large enough effect; inconclusive = small, poorly fitted or top-dose-only effect, or another doubt; inactive = no such curve, though single readings can be large; an effect the other way counts as inactive or inconclusive. % is set by controls: 0 for no effect and ±100 for the full control effect; potency is the fitted concentration of half-maximal effect.
SMILES,UDG counterscr,AID inhibitor
Cc1ccc(CNCCc2c[nH]c3ccccc23)cc1,?,i
CC(=O)OC1(C)CCC2C3CCC4CC(=O)CCC4(C)C3CCC21C (stereo unspecified),-9%,i
COc1ccccc1-n1c(/C=C/c2ccccc2)nc2ccccc2c1=O,0%,i
O=c1oc2ccccc2c(O)c1C(c1ccccc1)c1c(O)c2ccccc2oc1=O,13%,45µM*
CC(C)N1CCN(Cc2c[nH]c3ccccc23)CC1,?,i
CC(N)Cc1ccc(N(C)C)cc1 (stereo unspecified),-11%,i
Cc1c(C(c2ccc(O)cc2)c2c(O)c3ccccc3oc2=O)c(=O)n(-c2ccccc2)n1C (stereo unspecified),4%,i
CC(C(=O)NCc1cccs1)N1CC=C(c2ccccc2)CC1 (stereo unspecified),-10%,i
NC(Cc1cc(O)c(O)cc1O)C(=O)O (stereo unspecified),-2%,14µM*
CN(N=O)c1ccc(O)c(O)c1,-7%,25µM*
N[C@@H](CCl)C(=O)O,-4%,i
CCCC12CN3CC(C)(CN(C1)C3c1c(C)[nH]c(=O)[nH]c1=O)C2=O (stereo unspecified),-29%,10µM*
NCC(O)c1cc(O)c(O)cc1F (stereo unspecified),-4%,50µM*
CC(Oc1ccc(Cl)cc1)C(=O)O (stereo unspecified),0%,i
Cc1cccc(/C=C/c2nc3ccccc3c(=O)n2-c2cccc(O)c2)c1,1%,i
